For assay [1], the target named is Rap guanine nucleotide exchange factor 3 (Homo sapiens) (UniProt O95398). Briefly: Confirmatory qHTS for antagonist of cAMP-regulated guanine nucleotide exchange factor 3 (EPAC1) (AID 1645880).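 For activity, negative = inhibition: plate controls were DMSO only for no effect and full effect of the ATA control for full effect.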 Note: nearly all actives have a fitted effect of over 55% in size. Note: potency is the fitted concentration of half-maximal effect. The following applies: EPAC1 Rap1B-BODIPY-GDP exchange, fluorescence; activity, negative = inhibition: at 115 µM (top of the series). In short, it runs like this: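 Nucleotide exchange uses 100 nM EPAC1, 250 nM RAP1B-BODIPY-GDP and 50 uM GDP, with compounds in a concentration-titration series. After 5 min at room temperature, fluorescence (480 nm ex/540 nm em) is read every 5 min for 30 min. Data are normalized to control ATA and DMSO.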
In general terms: Quantitative high-throughput screening tests each substance at several concentrations.

Assay [2] shares this target. As to the kind of experiment: Confirmatory qHTS for agonist of cAMP-regulated guanine nucleotide exchange factor 3 (EPAC1) (AID 1645881).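 Note: EPAC1 catalysed release of BODIPY-GDP from Rap1B seen as fluorescence loss; 100% = effect of cAMP agonist control; nearly all actives have a fitted effect of over 75% in size.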
For assay [3], the target named is Rap guanine nucleotide exchange factor 4 (Homo sapiens) (UniProt Q8WZA2). As to the kind of experiment: Confirmatory qHTS for agonist of cAMP-regulated guanine nucleotide exchange factor 4 (EPAC2) (AID 1645884). Note: % is set by controls: 0 for no effect and ±100 for the full control effect; nearly all actives have a fitted effect of over 65% in size.
Assay [4] addresses Rap guanine nucleotide exchange factor 3 (Homo sapiens) (UniProt O95398). Briefly: Counterscreen qHTS for antagonist of cAMP-regulated guanine nucleotide exchange factor 3 (EPAC1) (AID 1645888).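 For activity change, negative = inhibition: fluorescence loss as bound BODIPY-GDP is released from Rap1B; % of control where 0% means no effect.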 Note: potency is the fitted concentration of half-maximal effect. A digest of the protocol: (§1)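 Rap1B-BODIPY-GDP 250 nM + GDP 50 uM; cpds 7-pt, final 9.74 nM–152 uM (activator mode) or from 7.32 nM upwards (inhibitor mode); RT; FI 480/540 nm at 5 and 30 min, then ± cAMP, reread.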

The target is the same in assay [5]. As to the kind of experiment: Counterscreen qHTS for agonist of cAMP-regulated guanine nucleotide exchange factor 3 (EPAC1) (AID 1645889). Note: % of control where 0% means no effect; nearly all actives have a fitted effect of over 40% in size. A digest of the protocol: as §1
(In general: Counterscreens check selectivity or assay interference.)

Assay [6] deals with Tumor susceptibility gene 101 protein (Homo sapiens) (UniProt Q99816). Briefly: qHTS Assay for Iinhibitors of HIV-1 Budding by Blocking the Interaction of PTAP/TSG101: Hit Validation (AID 651600). Note: potency is the fitted concentration of half-maximal effect; nearly all actives have a fitted effect of over 70% in size. A digest of the protocol:
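Measuring PTAP–Tsg101 interaction by FP: protein at 10 uM and fluorescent peptide at 50 nM (final), buffer 10 mM HEPES pH 7.5 with 0.15 M NaCl, 3 mM EDTA, 0.1 mM TCEP, 0.01% Tween 20; 20 min incubation, r.t.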

The nature of assay [7]: AP1 Signaling Pathway (AID 357; active = well fitted curve in either direction with a large enough effect, not every such curve was filed as active; note: % is set by controls: 0 for no effect and ±100 for the full control effect). The conditions noted are these: ME-180 AP-1-bla reporter, EGF-induced, beta-lactamase ratio, 5 h; at 7.69 µM (top of the series) unless noted. In short, it runs like this: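 A ratiometric CCF4 readout (405 nm excitation; 460 and 530 nm emission) quantified AP-1-driven beta-lactamase in ME-180 cells after 5 h with compound and EC50 EGF; AC50 values were derived for activators and inhibitors.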

Assay [8] in a line: NFAT Signaling Pathway (AID 444; active = well fitted curve in either direction with a large enough effect, not every such curve was filed as active;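 note: carbachol stimulus at about its EC50 of 1 µM final; % is set by controls: 0 for no effect and ±100 for the full control effect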). The conditions noted are these: Jurkat NFAT-bla M1, carbachol, beta-lactamase ratio, 5 h; at 7.69 µM (top of the series) unless noted. A digest of the protocol: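 Read-out: CCF4 FRET ratio (460 nm/530 nm) after 1 h RT dye loading, used for %activity and AC50 from titration series. Cells: Jurkat NFAT-β-lactamase/M1 line, treated with compound plus 1 uM carbachol for 5 h, 37 °C.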

Assay [9] can be described thus: Stat Signaling Pathway (AID 446; active = well fitted curve in either direction with a large enough effect, not every such curve was filed as active;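 note: ME-180 cervical cancer cells given 40 pM IL-6 alongside compound; SIE-controlled beta-lactamase reporter measured as 460/530 nm FRET emission ratio; % is set by controls: 0 for no effect and ±100 for the full control effect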). A digest of the protocol: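 ME-180 SIE-bla cells; overnight plating; cpd + IL-6 40 pM, 5 h, 37 C; LiveBLAzer 2.5 h RT; 460/530 nm emission ratio. Normalized to 300 pM IL-6 and 125 nM JAK inhibitor controls.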
Assay [10] concerns the target Glucocorticoid receptor (Homo sapiens) (UniProt P04150). Briefly: GR-GFP Redistribution (AID 450;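 active = compounds whose dose series gives a full or clear partial fitted curve of increased nuclear translocation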; note: potency is the fitted concentration of half-maximal effect). The following applies: U2OS GR-GFP nuclear translocation, laser cytometry, 2 h.

Values without a mark were called inactive. Inconclusive results are not listed. Activity calls are given as the source filed them. Unless noted, calls come from the whole dose curve; as a rule, active = well fitted curve in the direction sought with a large enough effect; inconclusive = small, poorly fitted or top-dose-only effect, or another doubt; inactive = no such curve, though single readings can be large; an effect the other way counts as inactive or inconclusive.

Rap guanine nucleotide exchange factor 3 (Homo sapiens), sequence (O95398 whole entry, looked up): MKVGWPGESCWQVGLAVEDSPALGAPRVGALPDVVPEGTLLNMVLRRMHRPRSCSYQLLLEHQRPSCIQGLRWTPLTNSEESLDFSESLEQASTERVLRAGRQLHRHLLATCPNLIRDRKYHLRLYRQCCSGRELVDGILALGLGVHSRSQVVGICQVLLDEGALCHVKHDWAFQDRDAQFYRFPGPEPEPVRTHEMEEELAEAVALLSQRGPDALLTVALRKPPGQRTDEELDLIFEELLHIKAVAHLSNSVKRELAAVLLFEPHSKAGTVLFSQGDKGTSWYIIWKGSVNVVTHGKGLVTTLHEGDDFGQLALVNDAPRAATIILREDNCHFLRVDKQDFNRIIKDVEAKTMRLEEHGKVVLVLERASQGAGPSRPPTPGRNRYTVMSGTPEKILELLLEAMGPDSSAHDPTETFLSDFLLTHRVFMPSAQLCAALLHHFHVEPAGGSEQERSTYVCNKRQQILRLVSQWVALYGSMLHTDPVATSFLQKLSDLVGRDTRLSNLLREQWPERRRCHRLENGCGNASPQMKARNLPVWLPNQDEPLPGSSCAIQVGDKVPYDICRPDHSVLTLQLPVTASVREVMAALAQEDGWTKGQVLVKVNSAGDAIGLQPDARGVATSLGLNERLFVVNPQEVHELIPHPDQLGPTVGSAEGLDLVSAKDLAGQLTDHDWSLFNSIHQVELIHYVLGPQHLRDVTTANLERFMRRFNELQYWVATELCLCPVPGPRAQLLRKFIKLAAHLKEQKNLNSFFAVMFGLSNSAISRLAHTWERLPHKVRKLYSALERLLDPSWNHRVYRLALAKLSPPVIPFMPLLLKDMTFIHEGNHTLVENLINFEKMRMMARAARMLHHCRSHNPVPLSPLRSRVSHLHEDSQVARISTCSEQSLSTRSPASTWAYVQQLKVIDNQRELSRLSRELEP
Rap guanine nucleotide exchange factor 4 (Homo sapiens), sequence (Q8WZA2 whole entry, looked up): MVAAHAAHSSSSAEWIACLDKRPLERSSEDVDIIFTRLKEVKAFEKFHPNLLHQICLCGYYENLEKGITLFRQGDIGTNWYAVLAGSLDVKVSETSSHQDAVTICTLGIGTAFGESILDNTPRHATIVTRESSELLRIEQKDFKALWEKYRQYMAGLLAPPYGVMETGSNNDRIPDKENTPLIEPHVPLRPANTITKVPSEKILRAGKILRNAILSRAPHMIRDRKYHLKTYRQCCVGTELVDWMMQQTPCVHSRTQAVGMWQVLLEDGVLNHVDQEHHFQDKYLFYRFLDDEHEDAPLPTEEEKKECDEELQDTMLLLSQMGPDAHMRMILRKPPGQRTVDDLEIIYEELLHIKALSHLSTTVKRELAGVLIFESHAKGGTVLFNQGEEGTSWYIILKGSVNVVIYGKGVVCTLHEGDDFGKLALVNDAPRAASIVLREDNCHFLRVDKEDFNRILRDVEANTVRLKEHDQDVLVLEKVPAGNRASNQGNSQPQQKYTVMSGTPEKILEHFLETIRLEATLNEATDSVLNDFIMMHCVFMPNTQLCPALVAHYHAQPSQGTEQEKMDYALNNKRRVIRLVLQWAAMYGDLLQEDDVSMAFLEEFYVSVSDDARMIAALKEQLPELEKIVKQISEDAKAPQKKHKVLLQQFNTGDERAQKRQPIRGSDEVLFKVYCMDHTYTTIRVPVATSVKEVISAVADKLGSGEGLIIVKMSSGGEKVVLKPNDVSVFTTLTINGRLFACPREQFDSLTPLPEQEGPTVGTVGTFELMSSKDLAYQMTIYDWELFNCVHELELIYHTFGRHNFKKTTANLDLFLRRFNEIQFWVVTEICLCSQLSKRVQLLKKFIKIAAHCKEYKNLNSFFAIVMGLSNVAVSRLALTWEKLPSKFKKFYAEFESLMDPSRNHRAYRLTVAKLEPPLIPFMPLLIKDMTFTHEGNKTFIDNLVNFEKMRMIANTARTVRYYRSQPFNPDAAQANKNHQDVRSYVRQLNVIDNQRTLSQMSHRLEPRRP
Glucocorticoid receptor (Homo sapiens), sequence (P04150 whole entry, looked up): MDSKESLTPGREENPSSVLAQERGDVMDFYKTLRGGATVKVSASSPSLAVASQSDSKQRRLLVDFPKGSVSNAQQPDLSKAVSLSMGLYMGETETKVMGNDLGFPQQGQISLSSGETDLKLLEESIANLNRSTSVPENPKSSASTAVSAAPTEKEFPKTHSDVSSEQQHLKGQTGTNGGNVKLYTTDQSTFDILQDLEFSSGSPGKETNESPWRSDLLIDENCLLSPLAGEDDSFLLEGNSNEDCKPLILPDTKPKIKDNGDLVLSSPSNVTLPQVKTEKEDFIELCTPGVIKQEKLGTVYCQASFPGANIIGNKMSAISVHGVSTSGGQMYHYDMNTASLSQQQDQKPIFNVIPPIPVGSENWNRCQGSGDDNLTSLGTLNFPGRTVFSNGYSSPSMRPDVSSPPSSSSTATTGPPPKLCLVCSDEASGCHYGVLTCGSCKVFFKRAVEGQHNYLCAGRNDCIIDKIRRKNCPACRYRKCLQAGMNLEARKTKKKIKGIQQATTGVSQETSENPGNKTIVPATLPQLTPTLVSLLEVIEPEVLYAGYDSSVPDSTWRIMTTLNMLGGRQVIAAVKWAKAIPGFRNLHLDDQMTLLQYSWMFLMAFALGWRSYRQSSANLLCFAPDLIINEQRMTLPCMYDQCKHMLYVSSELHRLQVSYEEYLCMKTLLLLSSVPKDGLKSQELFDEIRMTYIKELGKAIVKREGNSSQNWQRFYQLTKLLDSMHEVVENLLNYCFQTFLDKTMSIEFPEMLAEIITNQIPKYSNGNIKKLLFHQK
Tumor susceptibility gene 101 protein (Homo sapiens), sequence (Q99816 whole entry, looked up): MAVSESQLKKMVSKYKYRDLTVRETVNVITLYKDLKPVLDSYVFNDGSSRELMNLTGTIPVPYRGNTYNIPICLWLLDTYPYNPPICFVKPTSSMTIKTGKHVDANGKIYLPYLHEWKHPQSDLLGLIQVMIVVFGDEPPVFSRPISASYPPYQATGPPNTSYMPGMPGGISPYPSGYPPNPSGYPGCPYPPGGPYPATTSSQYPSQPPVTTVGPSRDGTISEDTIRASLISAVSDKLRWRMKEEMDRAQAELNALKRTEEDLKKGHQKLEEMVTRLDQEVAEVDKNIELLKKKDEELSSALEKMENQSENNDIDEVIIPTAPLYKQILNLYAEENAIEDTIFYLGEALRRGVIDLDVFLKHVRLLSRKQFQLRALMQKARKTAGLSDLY

For `COc1cc(/C=C(\C#N)c2nc3ccccc3s2)cc([N+](=O)[O-])c1O`, the Potency in [1] is 16.9 µM (active). Further, the Potency result in [2], in assay [3], in assay [4] and in [5] was “inactive” in each case.
With `COc1ccccc1C1CC(=O)Oc2cc(C)cc(C)c21` (stereo not given), the Potency result in assay [1] and in [2] was “inactive” in each case. The activation in assay [3] was 3.14% [at 17.1 µM, percent relative to cAMP agonist control]; in assay [5], 7.71% [at 30.8 µM]. The activity change, negative = inhibition in [4] was -8.23% [at 30.8 µM].
Take `O=C(O)C1=CC[C@@H](c2ccc(Cl)cc2)N(S(=O)(=O)c2ccc(Cl)cc2)[C@H]1c1ccc(Br)cc1`: the Potency in [1] is 75.7 µM (active). The Potency entry in assay [2], in assay [3], in assay [4] and in assay [5] was “inactive” throughout.
As for `COc1ccc(N(C(=O)c2snc(C(N)=O)c2N)C(C(=O)NC2CCCC2)c2cccs2)cc1OC` (stereo not given), the Potency in assay [1] was 33.8 µM (active). Also, the Potency result in assay [2], in assay [3], in assay [4] and in assay [5] was “inactive” throughout.
As to `Oc1[nH]c2ccc(Br)cc2c1N=Nc1ccc(F)cc1`, the results for the Potency in assay [6], in assay [1] and in assay [4] were 10.3 µM (active), 84.9 µM (active) and 70.8 µM (active), respectively. For the same molecule, the Potency result in assay [2], in assay [3] and in assay [5] was “inactive” each time.
Turning to `CCC(CC)NC(=O)c1ccccc1Oc1ccccc1`, the Potency result in assay [1] and in [2] was “inactive” throughout. Moreover, the activation in [3] was 3.85% [at 17.1 µM, percent relative to cAMP agonist control]; in [5], 13.2% [at 30.8 µM]. The activity change, negative = inhibition in [4] was 6.83% [at 30.8 µM].
Consider `CCC(C(=O)OC(C)C)c1ccc2ccccc2c1` (stereo not given), for which the Potency entry in assay [1], in assay [2], in assay [3], in [4] and in assay [5] was “inactive” in each case.
Turning to `CCOC(=O)N/N=C/c1ccc(OCCSc2ccc(Cl)cc2)c(OC)c1`, the activity, negative = inhibition in assay [1] was -73.5% (active). In addition, the Potency entry in assay [2], in assay [3], in assay [4] and in assay [5] was “inactive” in each case.
In the case of `CCC(NC(=O)Nc1ncccc1C)(C(F)(F)F)C(F)(F)F`, the activity change, negative = inhibition in [7] is 11.9% [at 17.2 µM]; in [8], -12% [at 17.2 µM]. Moreover, the result in assay [9] was inactive. Further, the Potency in assay [10] was over 20.6 µM. The Potency result in [1], in assay [2], in [3], in assay [4] and in assay [5] was “inactive” throughout.
In the case of `Cc1noc(C)c1C(=O)N(CC(C)C)c1nc2ccccc2s1`, the Potency result in assay [1], in [2], in [3], in assay [4] and in assay [5] was “inactive” in each case.
Consider `COc1c(S(=O)(=O)N2CCCC2)ccc(Cl)c1Cl`, for which the Potency entry in assay [1] and in assay [2] was “inactive” throughout. The activation in assay [3] was 4.79% [at 17.1 µM, percent relative to cAMP agonist control]; in [5], 23.7% [at 30.8 µM]. For the same molecule, the activity change, negative = inhibition in assay [4] was -12% [at 30.8 µM].
`O=C(O)c1ccccc1-c1ccccc1C(=O)Nc1ccc2c(c1)oc(=O)c1ccccc12`: the Potency in assay [1] is 75.7 µM (active). Further, the Potency entry in [2], in assay [3], in [4] and in assay [5] was “inactive” in each case.
As to `COc1cc(C(c2c(C(=O)O)[nH]c3ccccc23)c2c(C(=O)O)[nH]c3ccccc23)ccc1OCc1ccccc1`, the Potency in [1] was 15.1 µM (active). Also, the Potency entry in assay [2], in assay [3], in assay [4] and in assay [5] was “inactive” in each case.
For the molecule `CCOC(=O)C1=C(C)N=c2s/c(=C\c3ccc(OCC(=O)O)cc3)c(=O)n2C1c1ccc(OC(C)C)cc1` (stereo not given), in [1], the Potency is 75.7 µM (active). The Potency entry in [2], in assay [3], in assay [4] and in assay [5] was “inactive” each time.
`CCOc1nc(-c2ccccc2)c2cc(C)ccc2n1`: the Potency entry in [1], in assay [2], in assay [3], in [4] and in [5] was “inactive” throughout.
On to `O=C1C=C(c2ccccc2Oc2ccccc2)C[C@@H](c2ccc(F)cc2)C1`, for which the Potency result in assay [1], in assay [2], in assay [3], in assay [4] and in assay [5] was “inactive” each time.
Take `CCN(CC(=O)Nc1ccc(NC(C)=O)cc1)C(=O)C1(c2ccc(Cl)cc2)CCC1`: the Potency entry in assay [1], in assay [2], in assay [3], in [4] and in assay [5] was “inactive” in each case.
Turning to `COc1ccccc1C(=O)Nc1ccccc1C(=O)N1C(C)CCCC1C` (stereo not given), the Potency entry in assay [1], in assay [2], in assay [3], in [4] and in assay [5] was “inactive” each time.
Consider `O=C(O)CN1C(=O)/C(=C\c2cc(Br)ccc2OCc2ccc([N+](=O)[O-])cc2)SC1=S`, for which the Potency in assay [1] is 30.1 µM (active). Moreover, the Potency result in assay [2], in [3], in assay [4] and in [5] was “inactive” in each case.
In the case of `Cc1ccc(NS(=O)(=O)c2cccs2)cc1S(=O)(=O)N1CCCCCC1`, the Potency entry in assay [1], in assay [2], in [3], in [4] and in assay [5] was “inactive” each time.
As for `COc1cc(SC)ccc1C(=O)Nc1c(C)cccc1C`, the Potency result in assay [1] and in [2] was “inactive” throughout. The activation in [3] is -7.76% [at 17.1 µM, percent relative to cAMP agonist control]; in assay [5], 6.15% [at 30.8 µM]. In addition, the activity change, negative = inhibition in [4] was -15.6% [at 30.8 µM].
For `Cc1ccc(C)c(Cn2cnc3ccccc3c2=O)c1`, the Potency result in [1], in assay [2], in assay [3], in assay [4] and in [5] was “inactive” throughout.
`COc1ccccc1OCCOc1ccc(/C=C2\C(=N)N3N=C(S(C)(=O)=O)SC3=NC2=O)cc1`: the Potency in assay [1] was 67.5 µM (active). The Potency entry in [2], in assay [3], in [4] and in assay [5] was “inactive” each time.

These data come from PubChem BioAssay (NCATS).
